PubChem BioAssay (NCATS)
Inconclusive results are not listed. Calls of active or inactive are those of the source. Unless noted, no rule for the calls is given here.

How the values were obtained:
[1] = qHTS profiling of the MIPE4 collection as inhibitors of Plasmodium falciparum (3D7) proliferation (AID 743344);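 also: scaled between DMSO vehicle wells and 0.29 µM artemisinin as full inhibition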; settings: P. falciparum 3D7 in erythrocytes, SYBR Green DNA fluorescence, 72 h; at 28.5 µM unless noted
Procedure, shortened: (§1)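 Erythrocytes infected with P. falciparum (0.3% parasitemia, 2.5% hematocrit) incubated with compounds 72 h at 37 C, 5% CO2. Lysis with saponin/Triton buffer containing SYBR Green I, overnight at room temperature in the dark; DNA fluorescence (485/535 nm) normalised to 0.29 uM artemisinin and DMSO.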

[2] = qHTS profiling of the MIPE4 collection as inhibitors of Plasmodium falciparum (DD2) proliferation (AID 743345); settings: P. falciparum Dd2 in erythrocytes, SYBR Green DNA, 72 h; at 28.5 µM unless noted
Procedure, shortened: as §1

[3] = qHTS profiling of the MIPE4 collection as inhibitors of Plasmodium falciparum (DD2) proliferation (Rep 2) (AID 743346); settings: P. falciparum Dd2 in erythrocytes, SYBR Green DNA, 72 h; at 28.5 µM unless noted
Procedure, shortened: as §1

[4] = qHTS profiling of the MIPE4 collection as inhibitors of Plasmodium falciparum (HB3) proliferation (AID 743347);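 also: plate controls were DMSO vehicle wells for no effect and artemisinin wells for full effect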; settings: P. falciparum HB3 in erythrocytes, SYBR Green DNA, 72 h; at 28.5 µM unless noted
Procedure, shortened: as §1

[5] = High-throughput drug toxicity screening in the BPDCN cell line Gen2.2 (AID 1224824); settings: Gen2.2 BPDCN cells; at 45.8 µM (top of the series) unless noted;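 also: cells exposed to compounds for 48 h before reading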
Procedure, shortened: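 CellTiter-Glo luminescence after 48 h compound exposure of Gen2.2 cells; percent activity set with DMSO as 100% and bortezomib (9.2 uM final) as 0%. Cells seeded at 500 per well, RPMI + 10% FBS, 37 °C.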

[6] = High-throughput drug toxicity screening in the BPDCN cell line Cal-1 (AID 1224825); settings: Cal-1 BPDCN cell viability, qHTS; at 45.8 µM (top of the series) unless noted
Procedure, shortened: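 500 Cal-1 cells/well, RPMI + glutamine + 10% FBS (phenol red-free); cpd added by pin tool; 48 h, 37C, 5% CO2; CTG 15 min RT, lumi read. Normalised: DMSO 100%, bortezomib 9.2 uM 0%.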

[7] = qHTS assay for measurement of the activity of small molecule inhibitors on Zika virus induced Caspase-3 activity in human iPSC derived neural progenitor cells (hNPCs) (AID 1224857; active = well fitted curve in the direction sought with a large enough effect; an effect the other way counts as inactive or inconclusive; also: % of control where 0% means no effect; nearly all actives have a fitted effect of over 65% in size)
Procedure, shortened: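 In medium with heparin 2 ug/ml and cyclopamine 2 uM, hNPCs (350 cells/well) received compound for one hour and then Zika virus at 2 FFU/cell; caspase activity was measured by Caspase-Glo 3/7 luminescence 6 h post-infection.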

[8] = qHTS assay for measurement of the activity of small molecule inhibitors on Zika virus induced Caspase-3 activity in human astrocytoma cells (AID 1224859; active = well fitted curve in the direction sought with a large enough effect; an effect the other way counts as inactive or inconclusive;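 also: plate controls were ZIKV-infected untreated cells for no effect and uninfected cells for full effect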)
Procedure, shortened: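 A cell-based luminescent caspase-3/7 assay used SNB-19 cells infected with ZIKV (2 FFU/cell) for 6 h following 1 h compound pretreatment.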

[9] = qHTS Screen of the MIPE 4.0 Collection Against Ewings Sarcoma (RDES) (AID 1259252; active = well fitted curve in the direction sought with a large enough effect; an effect the other way counts as inactive or inconclusive; also: nearly all actives have a fitted effect of over 35% in size; also: potency is read from the fitted curve at half-maximal effect)
Procedure, shortened: (§2)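 CellTiter-Glo luminescence after 48 h compound exposure (titration) gave viability; percent activity used DMSO-treated cells as no inhibition and medium-only wells as full inhibition. Cells grown in RPMI/5% FBS, dosed 4 h post-seeding.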

[10] = qHTS Screen of the MIPE 4.0 Collection Against Ewings Sarcoma (TC71) (AID 1259253; active = well fitted curve in the direction sought with a large enough effect; an effect the other way counts as inactive or inconclusive; also: nearly all actives have a fitted effect of over 40% in size; also: potency is read from the fitted curve at half-maximal effect)
Procedure, shortened: as §2

[11] = qHTS Screen of the MIPE 4.0 Collection Against Ewings Sarcoma (EW8) (AID 1259255; active = well fitted curve in the direction sought with a large enough effect; an effect the other way counts as inactive or inconclusive; also: nearly all actives have a fitted effect of over 35% in size; also: potency is read from the fitted curve at half-maximal effect;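 as to viability: 100% = DMSO-treated cells and 0% = medium-only wells without cells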)
Procedure, shortened: as §2

[12] = qHTS Screen of the MIPE 4.0 Collection Against Ewings Sarcoma (TC32) (AID 1259256; active = well fitted curve in the direction sought with a large enough effect; an effect the other way counts as inactive or inconclusive; also: nearly all actives have a fitted effect of over 45% in size; also: potency is read from the fitted curve at half-maximal effect)
Procedure, shortened: as §2

[13] = qHTS assay to identify small molecule inhibitors of chordoma cells - UCH-1 (AID 1259355; active = well fitted curve in the direction sought with a large enough effect; an effect the other way counts as inactive or inconclusive; also: % is scaled to controls: 0 for no effect and ±100 for the full control effect; nearly all actives have a fitted effect of over 55% in size)
Procedure, shortened: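 Seed 800 cells per well; incubate overnight at 37 C, 5% CO2. Add test compounds (15 concentrations), then the auranofin–topoisomerase-agent combination. Incubate 48hr, add CellTiter-Glo, wait 30min, read luminescence.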

[14] = qHTS assay to identify small molecule inhibitors of chordoma cells - UCH-2 (AID 1259356; active = well fitted curve in the direction sought with a large enough effect; an effect the other way counts as inactive or inconclusive; also: % is scaled to controls: 0 for no effect and ±100 for the full control effect)

Row | SMILES | parasite growth, % of DMSO control [1] | parasite growth remaining, % of DMSO control (lower = more inhibition) [2] | parasite growth, % of control (lower = inhibition) [3] | growth, % of control [4] | cell viability, % of control (lower = more cytotoxic) [5] | viability (% of control) [6] | Potency [7] | Potency [8] | Potency [9] | Potency [10] | Potency [11] | Potency [12] | outcome [13] | outcome [14]
1 | NS(=O)(=O)c1ccc(Nc2nc(OCC3CCCCC3)c3[nH]cnc3n2)cc1 | 17.4% | 13.9% | 24.8% | 11% | 12% | 9.86% | inactive | inactive | 5.9 µM (active) | 14.8 µM (active) | – | – | – | –
2 | Cc1cnc(-c2cc(N3CCN(C(=O)CCS(C)(=O)=O)CC3)ncc2Cl)c(C)c1 | 58.6% | 93.9% | 110% | 76.4% | 120% | 64.7% | inactive | inactive | inactive | inactive | – | – | – | –
3 | CNc1nc(Nc2ccc(C(=O)N3CCOCC3)cc2OC)ncc1Cl | 69.3% | 90.3% | 56.9% | 54.9% | 103% | 93.7% | inactive | inactive | inactive | – | inactive | – | – | –
4 | CCN1CCN(c2ccc(Nc3cc(N(C)C(=O)Nc4c(Cl)c(OC)cc(OC)c4Cl)ncn3)cc2)CC1 | 4.57% | 5.88% | – | 2.41% | 147% | 90.9% | inactive | inactive | inactive | – | inactive | inactive | – | –
5 | FC(F)(F)c1ccc(C=Cc2nc(COc3ccc(CCCCn4ccnn4)cc3)co2)cc1 | 77.3% | 85.5% | 62.6% | 83.1% | 102% | 17.8% | inactive | inactive | 0.059 µM (active) | – | 0.743 µM (active) | 0.0332 µM (active) | – | –
6 | CC1(C)OC2CC3C4CC(F)C5=CC(=O)C=CC5(C)C4C(O)CC3(C)[C@]2(C(=O)CO)O1 (stereo partly drawn) | 52.8% | 89.8% | – | 47.9% | 77.5% | 52% | inactive | inactive | inactive | – | inactive | – | – | –
7 | N#CC(c1ccc(Cl)cc1)c1c(Cl)cc(-n2ncc(=O)[nH]c2=O)cc1Cl (stereo not drawn) | 19.5% | 10.7% | 10.2% | 7.09% | 69.2% | 12.7% | inactive | inactive | 26.4 µM (active) | – | – | inactive | inactive | inactive
8 | Cc1ccc(C(=O)N(CCCN)[C@@H](c2oc3cc(Cl)ccc3c(=O)c2Cc2ccccc2)C(C)C)cc1 | 4.68% | 8.7% | – | 5.08% | 8.98% | 3.72% | inactive | inactive | inactive | – | inactive | inactive | – | –
9 | CC[C@H](C)C(=O)O[C@H]1C[C@H](O)C=C2C=C[C@H](C)[C@H](CC[C@@H](O)C[C@@H](O)CC(=O)O)[C@H]21 | 96% | 105% | 162% | 101% | 113% | 113% | inactive | inactive | inactive | – | – | 20.9 µM (active) | inactive | inactive
10 | COc1cc2nccc(Oc3ccc(NC(=O)Nc4ccc(F)cc4F)c(F)c3)c2cc1OC | 17.2% | 36.3% | – | 9.7% | 205% | 86.2% | inactive | inactive | 14.8 µM (active) | – | 16.6 µM (active) | – | – | –
11 | CN[C@H]1[C@@H](O[C@@H]2[C@H](O[C@@H]3[C@@H](O)[C@@H](O)[C@@H](N=C(N)N)[C@@H](O)[C@@H]3N=C(N)N)O[C@H](C)[C@@]2(O)C=O)O[C@@H](CO)[C@@H](O)[C@H]1O | – | 94.4% [at 9.64 µM] | 87.4% [at 9.64 µM] | – | 122% [at 15.3 µM] | 118% [at 15.3 µM] | inactive | inactive | inactive | – | inactive | inactive | – | –
12 | C[C@H](CCC(=O)O)[C@H]1CC[C@H]2[C@H]3[C@@H](CC[C@]12C)[C@@]1(C)CC[C@@H](O)C[C@H]1C[C@@H]3O | – | – | – | – | 75.1% | 35.2% | inactive | inactive | inactive | – | – | inactive | – | –
